Paper PMC4336329 (PLoS ONE, 2015)
Hit rate of the full screen: of about 310,000 compounds, about 14,000 (4.5%) showed an effect of 50% or more. The effect is printed as a negative number. The sample holds strong results, similar compounds and a random draw of the others, so the mix is not that of the screen.

Target: human ether-à-go-go-related gene (hERG) potassium channel (human, UniProt Q12809)
Assay: primary screen, population patch clamp on CHO cells stably expressing hERG; higher = less effect of the substance
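Also: peak tail current of the secondary pulse compared with the same well before compound.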

Chain of human ether-à-go-go-related gene (hERG) potassium channel (Q12809 whole entry, looked up): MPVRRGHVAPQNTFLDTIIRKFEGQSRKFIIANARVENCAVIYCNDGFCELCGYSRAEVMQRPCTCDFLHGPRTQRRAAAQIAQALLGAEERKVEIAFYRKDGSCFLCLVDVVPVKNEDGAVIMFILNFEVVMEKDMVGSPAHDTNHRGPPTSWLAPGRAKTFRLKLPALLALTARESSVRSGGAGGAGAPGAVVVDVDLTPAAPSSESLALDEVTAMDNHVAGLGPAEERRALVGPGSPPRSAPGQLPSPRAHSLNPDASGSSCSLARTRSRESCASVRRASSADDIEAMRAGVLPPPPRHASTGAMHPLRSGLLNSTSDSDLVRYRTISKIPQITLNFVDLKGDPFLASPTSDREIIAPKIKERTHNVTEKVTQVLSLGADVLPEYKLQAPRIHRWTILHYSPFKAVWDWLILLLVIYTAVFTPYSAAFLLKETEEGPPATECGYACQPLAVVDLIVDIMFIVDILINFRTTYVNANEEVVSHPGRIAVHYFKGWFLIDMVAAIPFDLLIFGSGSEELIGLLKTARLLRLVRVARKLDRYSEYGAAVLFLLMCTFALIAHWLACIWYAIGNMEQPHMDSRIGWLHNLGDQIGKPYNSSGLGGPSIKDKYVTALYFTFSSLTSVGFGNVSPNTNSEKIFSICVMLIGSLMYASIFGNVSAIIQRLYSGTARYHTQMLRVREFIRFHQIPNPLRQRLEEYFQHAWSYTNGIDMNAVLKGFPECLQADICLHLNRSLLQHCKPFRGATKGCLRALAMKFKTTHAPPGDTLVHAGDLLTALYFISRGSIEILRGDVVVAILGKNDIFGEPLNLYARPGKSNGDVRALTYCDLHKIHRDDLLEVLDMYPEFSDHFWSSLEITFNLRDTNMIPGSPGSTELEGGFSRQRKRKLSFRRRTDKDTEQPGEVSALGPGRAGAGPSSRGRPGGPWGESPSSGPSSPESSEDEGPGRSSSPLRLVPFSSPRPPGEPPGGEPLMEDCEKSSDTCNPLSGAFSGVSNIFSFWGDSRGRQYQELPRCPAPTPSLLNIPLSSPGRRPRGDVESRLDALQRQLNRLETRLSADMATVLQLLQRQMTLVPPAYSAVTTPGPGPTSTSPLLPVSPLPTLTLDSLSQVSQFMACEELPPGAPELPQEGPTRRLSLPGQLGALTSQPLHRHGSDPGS

Row | Compound | hERG current change (%, negative = inhibition) at 10uM [%]
1 | CCOc1ccc(OCCC(=O)Nc2ccc3c(c2)OCO3)cc1 | 10.2
2 | COCCCNC(=S)Nc1ccc(C)cc1[N+](=O)[O-] | 1.51
3 | Cc1ccc[n+](CC(=O)c2ccc(-c3ccccc3)cc2)c1.[Br-] | -52.4
4 | Cc1ccc(C)c(OCCC(=O)NNC(=O)Cn2nc(C)cc2C)c1 | 21.8
5 | COc1ccccc1NC(=O)N1CCN(c2ncccn2)CC1 | 6.96
6 | Cc1ccc(-c2cc(C(=O)N3CCCc4ccccc43)no2)cc1 | -75.6
7 | CC(=O)N1N=C(c2cccs2)CC1c1cccs1 (centres unmarked) | 5.99
8 | S=C(Nc1ccc(Br)cc1)N1CCN(C2CCCCC2)CC1 | -17.3
9 | CCCCN(C)C(=O)C1CCN(Cc2cccc(OCc3ccccc3)c2)CC1.O=C(O)C(=O)O | -67.7
10 | COCc1ccc(C(=O)N2CCCC(C(=O)c3cccc(C(F)(F)F)c3)C2)o1 (centres unmarked) | -0.276
11 | CC1(C)CC(=O)C=C(NC2CCCCCC2)C1 | -1.93
12 | CCN1CCN(c2cc(C)c3cc(NC(=S)N4CCCCC4)ccc3n2)CC1 | -50.1
13 | Cc1cccc(NC(=O)CN2CCN(CC(=O)Nc3ccc(-c4ccccc4)cc3)CC2)c1C | -17
14 | COc1cc2c(cc1OC)CN(C(=O)c1ccc(OC)c([N+](=O)[O-])c1)CC2 | 4.43
15 | Cn1cccc1/C=C1\SC(=S)N(CC(=O)O)C1=O | 1.83
16 | CSCCC(NS(=O)(=O)c1ccccc1F)C(=O)Nc1ccncc1 (centres unmarked) | -10.8
17 | O=C(CCC1CCCC1)Nc1ccon1 | 12.2
18 | CC(=N)C1=C(O)CC(C)(C)CC1=O | 1.84
19 | CC(=O)Nc1ccccc1C(=O)C(=O)Nc1ccc(C)c(F)c1 | 24.3
20 | Cc1occc1C(=O)NNS(=O)(=O)c1ccc(Cl)cc1 | 7.64
21 | CC(=O)c1ccc(-c2ccccc2OC(F)(F)F)o1 | -10.7
22 | COc1cccc(OCC(O)CN2CCC(C)CC2)c1.Cl (centres unmarked) | -12.3

Row | Compound | hERG current change (%, negative = inhibition) at 10uM [%]
23 | COc1ccc(CNc2nc3ccccc3n2CCN2CCCCC2)cc1 | -59.7
24 | COC(=O)c1ccc(NC(=O)C2CCN(C(=O)c3cc(OC)c(OC)c(OC)c3)CC2)cc1 | 6.73
25 | CCCOc1ccc(N2CC(C(=O)Nc3ccccc3C(=O)NC)CC2=O)cc1 (centres unmarked) | -71.8
26 | OC(COc1ccc(OCC(O)CN2CCN(Cc3ccccc3)CC2)cc1)CN1CCN(Cc2ccccc2)CC1 (centres unmarked) | 5.65
27 | CCOc1ccccc1NC(=S)NCCc1ccccc1 | 4.14
28 | Cl.O=C(CN1CCCCCC1)N1c2ccccc2Sc2ccc(C(F)(F)F)cc21 | -1.87
29 | Cc1ccc2nc(SCC(=O)N3CCCC3)nc(=O)n2c1 | -0.651
30 | CCn1c(-c2cc(-c3ccc(OC(C)C)cc3)nc3ccccc23)n[nH]c1=S | 2.71
31 | COC(C(=O)Nc1ccnn1C1CCN(Cc2ccc(Cl)s2)CC1)c1ccccc1 (centres unmarked) | -5.29
32 | CCN1CCN(CCCNC(=O)c2cc3c(s2)-c2ccccc2OC3)CC1 | -66.7
33 | O=C(Nc1ccc(N2CCCCC2)c(Cl)c1)c1ccc2c(c1)OCCO2 | -1.06
34 | Cn1c(CNc2ccccc2)nc2ccccc21 | 4.27
35 | CCOc1ccc(NC(=S)N2CCC(C(O)(c3ccccc3)c3ccccc3)CC2)cc1 | -13
36 | COc1ccccc1CC(=O)N1CCC(n2nccc2NC(=O)C2CCOC2)CC1 (centres unmarked) | 4.83
37 | CCn1c(=O)cc(OCC(=O)N2CCN(c3ccc(F)cc3)CC2)c2ccccc21 | -69.8
38 | CCOCCCNC(=S)N1CCCN(c2nc3cc(C)c(C)cc3cc2C#N)CC1 | -36.4
39 | Cc1sc2nc(SCC(=O)Nc3c(C)n(C)n(-c4ccccc4)c3=O)n(C)c(=O)c2c1C | 9.4
40 | COc1ccc(C(CNC(=O)c2ccccc2C)N2CCCC2)cc1 (centres unmarked) | -16.2
41 | COc1ccc(C2c3ccc(O)cc3Oc3ncn(CCCO)c(=N)c32)cc1 (centres unmarked) | -22.8
42 | CCOc1cc(S(=O)(=O)NC2CC(C)(C)NC(C)(C)C2)ccc1F | -9.91
43 | O=[N+]([O-])c1ccc(N2CCCCC2)cc1 | -16.5
44 | O=C(CCCCCn1c(SCC(=O)c2ccccc2)nc2ccccc2c1=O)NCc1ccco1 | 10.8
